High-throughput results (PubChem BioAssay)
Rows were chosen to be rich in hits. Some 4% of all compounds tested hit in one or more screens of this group.
HIF-2a inh: inhibitors of HIF-2a | 360,000 compounds, 0.72% hits | inhibition, % at 18.8 µM | 786-0 RCC cells HIF-2a reporter, luciferase luminescence, overnight;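 active = inhibition of the luminescence signal of 40% or more relative to plate controls, in a single-dose primary screen at 18.75 µM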
CF NFkB block: cystic fibrosis NF-kB activation inhibition | KKLEB NF-kB-GFP reporter, PAF-induced, GFP fluorescence overnight | 360,000 compounds, 0.86% hits | inhibition, % at 5 µM | AID 588850;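 active = at least 50% inhibition at 5 µM, scaled per plate between neutral and stimulator controls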;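 note: PAF is a Pseudomonas aeruginosa culture filtrate used as stimulus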
KKLEB tox: reduces viability of KKLEB cystic fibrosis airway cells | KKLEB CF airway cells viability, ATPlite luminescence, overnight; hits give low values; cells stimulated with P. aeruginosa culture filtrate | activity change (cytotoxicity), % at 5 µM | 360,000 compounds, 0.36% hits;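 active = corrected activity change at or below -50% at 5 µM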
TROY NFkB inh: blocks TROY-dependent signaling in reporter cells. Q293 LMP1-TROYcd NF-kB luciferase reporter, 4 h. inhibition, % at 10 µM. 360,000 compounds, 0.98% hits;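 active = compounds whose plate-normalised and pattern-corrected inhibition of the luciferase reporter signal at the single screening dose is 50% or more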
TWEAK-Fn14 inh: TWEAK-Fn14 signaling inhibition. TWEAK-stimulated Fn14 reporter cells, luciferase luminescence, 8 h. inhibition, % at 10 µM. 360,000 compounds, 2% hits; in the data active = inhibition above about 50%
Peg3 promoter: reduces Peg3 promoter-driven luciferase expression in HeLa | HeLa PEG-Prom luciferase reporter, luminescence, overnight | inhibition, % at 20 µM | 360,000 compounds, 1.7% hits | AID 588405;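 active = inhibition of at least 50% at 20 µM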
A number is an active result; n = inactive; x = no result shown.

SMILES	HIF-2a inh	CF NFkB block	KKLEB tox	TROY NFkB inh	TWEAK-Fn14 inh	Peg3 promoter
NCC12CC3CC(C1)CC(c1ccc(Br)cc1)(C3)C2	n	n	n	n	n	104
COc1ccc(CCNC(=O)CCN2C(=O)c3cccc4cccc(c34)C2=O)cc1OC	n	n	n	n	n	n
CC1(C)c2[nH]c3ccccc3c2C[C@H]2C(=O)N(Cc3cccc(F)c3)C(=O)N21	n	n	n	n	51.3	n
C=CCn1c(SC(C)C(N)=O)nc2sc(CC)cc2c1=O (centres undefined)	n	n	n	n	n	n
COc1ccc(/C=N/Nc2nccnc2Cl)cc1	n	n	n	n	59.9	n
COc1ccc(CC(=O)N(CCC2=CCCCC2)c2c(N)n(Cc3ccccc3)c(=O)[nH]c2=O)cc1OC	n	n	n	n	n	n
Nc1ncnc2c1ncn2[C@@H]1O[C@H](CO)[C@@H](O)[C@H]1O	n	n	n	n	n	n
COc1ccc(CC(=O)NNC(=O)c2cc(C)[nH]n2)cc1	n	n	n	n	n	62
COc1ccc(Cn2nc(C)cc2C)cc1OC	n	n	n	n	n	n
N#Cc1c(N)n(CCc2ccc(F)cc2)c2nc3ccccc3nc12	n	n	n	x	63	n
OC1CCN(Cc2ccc3ccccc3c2)CC1	n	n	n	n	96.6	n
COc1cc2c(-c3ccc(O)cc3)nc3c(c(C)nn3-c3ccccc3)c2cc1OC	n	n	n	n	n	77
S=C(Nc1ccc(N2CCOCC2)cc1)Nc1ccc2nc(-c3ccco3)c(-c3ccco3)nc2c1	n	n	n	n	72	n
CC(C)Oc1cccc(C(=O)NC(=S)Nc2cccnc2)c1	n	n	n	n	n	n
COc1cc(C(=O)O/N=C(\N)Cc2ccc([N+](=O)[O-])cc2)cc(OC)c1OC	n	n	n	n	n	n
Cc1ccc(NC(=O)CSc2nnnn2-c2ccc3c(c2)OCO3)cc1C	n	64.7	-54.0	n	n	n
CCSc1ncc(Cl)c(C(=O)Nc2sc3c(c2C(=O)NCc2cccnc2)CCCC3)n1	n	n	-54	n	n	n
CCCN1CCC(=O)N([C@H](CSc2ccc(C)cc2)c2ccccc2)CC1	n	n	n	50	n	n
Cc1nn(-c2ccc(F)cc2)c2nc(N)c(C#N)c(-c3ccc(O)c(O)c3)c12	n	n	n	n	n	n
COc1ccc(S(=O)(=O)N(C(=O)C(C)C)c2ccc3oc(=O)sc3c2)cc1	n	n	n	n	n	n
Cc1cc(N)ccc1-n1nc2ccccc2n1	n	n	n	n	n	n
COc1cc(/C=N/NC(=O)Cc2ccccc2)ccc1Oc1ccc([N+](=O)[O-])cc1[N+](=O)[O-]	n	n	n	n	52	n
COc1cccc2cc(C(=O)N3CCc4ccccc43)c(=O)oc12	n	n	n	n	50	n
Cc1cc(NCc2ccco2)n2ncnc2n1	n	n	n	n	n	n
CCOc1ccc(N(C)S(=O)(=O)c2cc(-c3cc(C)no3)ccc2CC)cc1	n	n	n	n	72	n
SMILES	HIF-2a inh	CF NFkB block	KKLEB tox	TROY NFkB inh	TWEAK-Fn14 inh	Peg3 promoter
Cc1ccc(NC(=O)N2CCCc3ccccc32)cc1	n	n	n	n	n	n
CN(C)CCN(Cc1ccco1)C(=O)c1cc2c(Cl)nc3ccccc3c2s1	n	n	n	n	n	n
Cc1ccc(S(=O)(=O)N2CCOCC2)cc1NC(=O)COC(=O)c1ccc(OCc2c(C)noc2C)cc1	n	n	n	n	n	n
Cc1ccc(NC(=O)CSCc2cc(=O)n3cc(C)sc3n2)c(C)c1	n	n	n	n	n	n
O=C(Cn1nnc(-c2ccccc2)n1)N/N=C/c1cc([N+](=O)[O-])c(Cl)cc1Cl	n	n	n	n	n	50
COc1cc(Cl)cc(C2NC(=S)NC(c3ccccc3)=C2C(C)=O)c1OCC(=O)O (centres undefined)	n	n	n	n	n	n
COC(=O)c1[nH]c2ccc(Cl)cc2c1NC(=O)CCN1CCN(C2CCCCC2)CC1	n	n	n	n	n	n
